Test [1] can be described thus: small molecules captured by biotinylated probe aFSTL3 – biochemical, small-molecule microarray, fluorescence 635/667, stem cell growth factor project, primary screen (AID 1064).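 Note: measures binding of the biotinylated anti-FSTL3 antibody to printed compounds.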 The conditions noted are these: higher = more signal.
Test [2] in a line: binders from COS7 lysate, DM2A8 probe, primary screen, torsin A project, cell lysate, small-molecule microarray, fluorescence 635/667 (AID 1065). To be noted: higher = more signal, COS7 lysate expressing mutant human TOR1A.
A short description of test [3]: small molecules captured by biotinylated probe aFGF2 – biochemical, small-molecule microarray, fluorescence 635/667, stem cell growth factor project, primary screen (AID 1067).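 Note: measures binding of biotinylated aFGF2 protein to printed compounds on slides; z-score merges feature fluorescence and signal-to-noise across triplicate slides.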 To be noted: higher = more signal.
Test [4] in a line: small molecules captured by biotinylated probe aFGF10 – biochemical, small-molecule microarray, fluorescence 635/667, stem cell growth factor project, primary screen (AID 1071).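 Note: score merges 667 nm spot intensity and signal to noise from triplicate slides.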 To be noted: higher = more signal.
Test [5] addresses Neurogenic locus notch homolog protein 2 (Homo sapiens) (UniProt Q04721). Briefly: small molecules binding Notch2 protein – biochemical, small-molecule microarray, 635 nm fluorescence, stem cell growth factors, primary screen (AID 1073). To be noted: higher = more signal.
The target in test [6] is Pro-neuregulin-1, membrane-bound isoform (Homo sapiens) (UniProt Q02297). Briefly: small molecules binding neuregulin-1 protein – biochemical, small-molecule microarray, fluorescence 635/667, psychiatric disease protein project, primary screen (AID 1075).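 Note: score combines 667 nm spot fluorescence with signal to noise.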 To be noted: NRG1 binding, 635 nm fluorescence, higher = more signal.
Sequence of Pro-neuregulin-1, membrane-bound isoform (Homo sapiens) (Q02297 whole entry, looked up, the tested form may be a part, canonical isoform): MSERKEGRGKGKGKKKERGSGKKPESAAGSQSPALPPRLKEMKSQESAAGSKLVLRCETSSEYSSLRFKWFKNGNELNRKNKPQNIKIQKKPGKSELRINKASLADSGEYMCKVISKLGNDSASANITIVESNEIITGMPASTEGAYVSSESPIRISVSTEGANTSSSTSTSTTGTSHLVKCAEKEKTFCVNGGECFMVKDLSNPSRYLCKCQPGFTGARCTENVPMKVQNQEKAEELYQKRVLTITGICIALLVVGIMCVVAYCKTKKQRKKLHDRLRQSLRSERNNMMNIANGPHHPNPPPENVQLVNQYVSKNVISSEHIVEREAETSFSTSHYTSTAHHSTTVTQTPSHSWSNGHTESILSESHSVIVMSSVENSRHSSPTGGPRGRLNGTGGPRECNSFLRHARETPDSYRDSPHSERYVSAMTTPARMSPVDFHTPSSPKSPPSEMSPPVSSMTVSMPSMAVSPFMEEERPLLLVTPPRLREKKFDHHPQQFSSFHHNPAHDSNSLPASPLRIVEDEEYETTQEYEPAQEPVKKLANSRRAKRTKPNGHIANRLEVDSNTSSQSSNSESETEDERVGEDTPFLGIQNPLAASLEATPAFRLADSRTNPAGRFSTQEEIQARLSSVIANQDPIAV
The subject of test [7] is Neuregulin-1 EGF-like domain. The test is described as follows: small molecules binding NRG1 EGF domain – biochemical, small-molecule microarray, 635 nm fluorescence, primary screen (AID 1081).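 Note: binding of the protein to compounds printed on small-molecule microarray slides.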 The conditions noted are these: higher = more signal.
The nature of test [8]: FRG1 expression reporter modulators in myotubes – cell-based, C2C12 myotubes, firefly/Renilla luciferase, luminescence, FRG1 inhibition for FSHD, primary screen (AID 1084). The conditions noted are these: FRG1 promoter luciferase, higher = more signal, called active from +8 up or from −8 down.
A short description of test [9]: small molecules captured by biotinylated probe aFST – biochemical, small-molecule microarray, fluorescence 635/667, stem cell growth factor project, primary screen (AID 1086).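 Note: score merges 667 nm fluorescence with signal-to-noise of each printed compound spot.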 The conditions noted are these: higher = more signal.
Test [10] can be described thus: binders of probe aHhip on microarray, primary screen, stem cell growth factor project, biochemical, small-molecule microarray, fluorescence 635/667 (AID 1087).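 Note: score merges spot fluorescence at 667nm with spot signal to noise ratio.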 The conditions noted are these: higher = more signal.

Calls of active or inactive are those of the source.

Sequence of Neurogenic locus notch homolog protein 2 (Homo sapiens) (Q04721 whole entry, looked up, canonical isoform): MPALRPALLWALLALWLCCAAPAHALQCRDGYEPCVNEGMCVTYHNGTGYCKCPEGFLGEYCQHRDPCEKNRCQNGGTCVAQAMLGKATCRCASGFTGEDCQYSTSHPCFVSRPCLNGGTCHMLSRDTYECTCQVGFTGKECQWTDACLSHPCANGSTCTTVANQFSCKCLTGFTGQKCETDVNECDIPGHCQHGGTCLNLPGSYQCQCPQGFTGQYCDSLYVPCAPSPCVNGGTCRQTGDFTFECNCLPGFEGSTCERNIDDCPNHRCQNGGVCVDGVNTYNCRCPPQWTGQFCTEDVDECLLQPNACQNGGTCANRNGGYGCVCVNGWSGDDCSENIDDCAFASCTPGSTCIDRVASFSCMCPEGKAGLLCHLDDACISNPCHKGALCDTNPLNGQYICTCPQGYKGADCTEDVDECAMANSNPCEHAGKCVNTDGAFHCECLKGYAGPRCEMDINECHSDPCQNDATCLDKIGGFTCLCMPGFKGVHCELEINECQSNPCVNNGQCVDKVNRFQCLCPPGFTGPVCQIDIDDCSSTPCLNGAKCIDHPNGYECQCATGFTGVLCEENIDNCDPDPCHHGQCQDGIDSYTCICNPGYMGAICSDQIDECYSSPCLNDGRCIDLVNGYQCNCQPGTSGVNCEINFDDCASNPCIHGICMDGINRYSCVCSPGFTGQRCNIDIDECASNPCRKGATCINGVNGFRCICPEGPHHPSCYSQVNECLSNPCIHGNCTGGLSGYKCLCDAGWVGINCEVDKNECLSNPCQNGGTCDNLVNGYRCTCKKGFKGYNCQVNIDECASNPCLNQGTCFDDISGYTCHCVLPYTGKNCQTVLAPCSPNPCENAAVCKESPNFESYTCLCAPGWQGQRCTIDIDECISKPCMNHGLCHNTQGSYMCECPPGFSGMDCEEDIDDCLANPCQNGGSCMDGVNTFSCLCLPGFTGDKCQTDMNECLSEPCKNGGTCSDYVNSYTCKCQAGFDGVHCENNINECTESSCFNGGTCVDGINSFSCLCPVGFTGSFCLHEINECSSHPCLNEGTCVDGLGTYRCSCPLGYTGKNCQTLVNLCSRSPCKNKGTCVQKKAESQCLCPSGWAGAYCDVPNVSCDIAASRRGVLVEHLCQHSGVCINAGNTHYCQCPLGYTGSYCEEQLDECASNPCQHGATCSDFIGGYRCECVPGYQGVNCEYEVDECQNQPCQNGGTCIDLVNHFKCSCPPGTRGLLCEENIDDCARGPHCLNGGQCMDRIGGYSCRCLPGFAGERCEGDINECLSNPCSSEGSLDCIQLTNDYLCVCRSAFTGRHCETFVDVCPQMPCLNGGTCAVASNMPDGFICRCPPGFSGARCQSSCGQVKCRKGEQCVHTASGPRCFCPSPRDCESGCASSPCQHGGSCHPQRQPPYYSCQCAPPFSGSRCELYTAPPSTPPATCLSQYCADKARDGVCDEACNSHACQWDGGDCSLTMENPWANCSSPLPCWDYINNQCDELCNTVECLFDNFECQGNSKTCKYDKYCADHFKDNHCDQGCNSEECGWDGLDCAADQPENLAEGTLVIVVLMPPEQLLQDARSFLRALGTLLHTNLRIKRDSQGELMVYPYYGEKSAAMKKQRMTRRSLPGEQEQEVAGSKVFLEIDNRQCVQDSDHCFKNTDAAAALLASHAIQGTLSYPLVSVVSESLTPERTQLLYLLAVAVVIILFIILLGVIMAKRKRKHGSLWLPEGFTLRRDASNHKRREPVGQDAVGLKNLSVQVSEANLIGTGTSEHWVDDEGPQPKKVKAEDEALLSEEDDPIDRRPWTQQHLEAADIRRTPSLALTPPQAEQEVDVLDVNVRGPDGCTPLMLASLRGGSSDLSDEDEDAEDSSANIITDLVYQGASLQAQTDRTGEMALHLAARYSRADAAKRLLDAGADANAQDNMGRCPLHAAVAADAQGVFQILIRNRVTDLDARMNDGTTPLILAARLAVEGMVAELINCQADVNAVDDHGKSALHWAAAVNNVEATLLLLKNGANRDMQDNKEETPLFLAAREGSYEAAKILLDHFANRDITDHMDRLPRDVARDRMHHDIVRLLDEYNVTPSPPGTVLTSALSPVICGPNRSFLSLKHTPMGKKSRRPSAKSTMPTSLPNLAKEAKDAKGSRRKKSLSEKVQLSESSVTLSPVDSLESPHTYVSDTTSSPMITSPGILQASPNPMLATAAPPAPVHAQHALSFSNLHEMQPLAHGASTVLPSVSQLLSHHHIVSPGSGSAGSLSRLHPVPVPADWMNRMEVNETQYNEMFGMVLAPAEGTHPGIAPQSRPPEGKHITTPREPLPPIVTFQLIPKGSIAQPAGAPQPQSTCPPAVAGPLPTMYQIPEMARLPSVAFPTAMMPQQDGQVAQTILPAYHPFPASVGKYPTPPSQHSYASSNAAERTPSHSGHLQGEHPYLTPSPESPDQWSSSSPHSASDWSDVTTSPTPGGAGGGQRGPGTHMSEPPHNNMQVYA

As for `C=CCN1C(=O)[C@@]2(O[C@@H](CCO)[C@H]([Si](C)(C)c3ccc(OC)cc3)[C@H]2C)c2cc(N3CCCCC3=O)ccc21`, the composite z-score was -0.217 in test [1]; 0.504 in [2]; -0.0415 in test [3]; 0.268 in [4]; 0.704 in test [5]; 1.12 in test [6]. In addition, the figures for the composite z-score in test [7], in test [9] and in test [10] were 1.14, 0.2 and 0.0373, respectively. In addition, the z-score in test [8] is -1.11 (inactive).
For the compound `C=C(COC)/C(=C/C[C@@H](OC(C)=O)c1cccc(OCCO)c1)c1cnc2ccccc2c1`, the composite z-score was 0.305 in test [1]; -0.116 in [2]; -0.076 in [3]; 0.826 in test [4]; 1.63 in test [5]; 0.679 in test [6]. Moreover, the composite z-score in [7] was 1.18; in test [9], 0.134; in [10], -0.214. For the same compound, the z-score in test [8] is 3.42 (inactive).
In the case of `NCCCCCCNC(=O)[C@@H]1C[C@@H]2C(=O)NCC(=O)N2[C@@H]1c1cccc(OCCO)c1`, the composite z-score in test [1] came to 0.403; in test [2], 0.641; in [3], 0.047; in [4], 0.847; in test [5], 1.2; in test [6], 0.982. Moreover, the figures for the composite z-score in [7], in test [9] and in [10] were 1.22, 0.543 and 0.385, respectively. The z-score in test [8] is 0.726 (inactive).
As to `C[N+](C)(C)CCCC[C@@H]1NC(=O)[C@H]2C[C@@H](C(=O)O)[C@@H](c3ccc(O)cc3)N2C1=O`, the composite z-score was 0.348 in test [1]; 0.211 in test [2]; -0.133 in test [3]; -0.0114 in test [4]; 0.288 in test [5]; 0.45 in [6]. For the same compound, the composite z-score was 1.3 in test [7], -0.166 in test [9] and -0.199 in test [10]. Besides, in test [8], the z-score was 4.06 (inactive).
With `CC(C)N1CC=CC23O[C@@H]4/C=C\CCCOC(=O)C4[C@H]2C(=O)N(C(C)CO)[C@@H]3C1=O` (stereo not given in full), the composite z-score in test [1] is -0.396; in test [2] it was -0.237; in test [3], -0.201; in test [4], -0.789; in test [5] it was -0.911; in test [6], 0.383. Besides, the figures for the composite z-score in test [7], in test [9] and in test [10] were 0.522, -0.588 and -0.303, respectively. Further, the z-score in [8] was -0.798 (inactive).
In the case of `C=C(C(=O)CC[C@@H](OC(=O)c1ccccc1-c1ccccc1C(=O)O)c1ccc(CO)o1)C(C)C`, the composite z-score is -0.422 in test [1]; 1.18 in test [2]; -0.087 in test [3]; 1.03 in test [4]; 0.0438 in test [5]; 0.115 in test [6]. The figures for the composite z-score in test [7], in test [9] and in test [10] were 0.445, 0.379 and -0.0645, respectively. Further, the z-score in [8] is 0.0639 (inactive).
As to `COc1cccc(C)c1NC(=O)O[C@H]1[C@H](OC(=O)Nc2ccccc2-c2ccccc2)[C@@H](OC(=O)Nc2ccccc2-c2ccccc2)[C@@H](OC)O[C@@H]1CO`, the composite z-score in [1] is -0.182; in test [2], 0.968; in test [3], 0.141; in [4], 1.17; in test [5], 1.61; in test [6] it was 1.74. Besides, the composite z-score in [7] turned out to be 1.38; in test [9], 1.64; in test [10], 0.053. Besides, in [8], the z-score is 0.945 (inactive).
On to `COCCOC(=O)N1C(=O)[C@@]2(c3cc(C#CC4=CCCCC4)ccc31)[C@H](c1ccc(O)cc1)N1[C@H](c3ccccc3)[C@H](c3ccccc3)OC(=O)[C@H]1[C@@H]2C(=O)N1CCc2cc(OC)c(OC)cc2C1`, for which the composite z-score in [1] was -0.253; in test [2], -0.252; in test [3], -0.0824; in [4] it was 0.142; in [5], 0.454; in test [6], 0.554. Also, the composite z-score is 1.11 in test [7], 0.0477 in test [9] and -0.0296 in [10]. In addition, in [8], the z-score was 0.237 (inactive).
On to `CCCCN1CC=CC23O[C@@H]4/C=C\CCC(C)OC(=O)C4[C@H]2C(=O)N(CCO)[C@@H]3C1=O` (stereo not given in full), for which the composite z-score in test [1] is 0.19; in [2], 1.97; in [3], -0.117; in test [4], -0.206; in test [5], -0.722; in [6] it was 0.19. Further, the composite z-score was 1.12 in test [7], -0.14 in [9] and -0.3 in [10]. Further, in [8], the z-score was -0.093 (inactive).
Turning to `CC(C)c1ccc(NN2C(C(O)C(C)c3ccccc3)C=CC3C(=O)N(c4ccccc4)C(=O)C32)cc1` (stereo not given), the composite z-score in test [1] was found to be 1.31; in test [2], 1.04; in [3] it was 0.51; in test [4] it was 1.08; in test [5], 1.71; in [6], 2.09. The values for the composite z-score in test [7], in [9] and in test [10] were 1.12, 1.97 and -0.12, respectively. Moreover, the z-score in test [8] was -0.632 (inactive).
Consider `COCCOC(=O)N1C(=O)[C@@]2(c3cc(C#CCNC(N)=O)ccc31)[C@H](C(=O)Nc1nc3ccccc3s1)[C@H]1C(=O)O[C@H](c3ccccc3)[C@H](c3ccccc3)N1[C@@H]2c1ccc(O)cc1`, for which the composite z-score in test [1] was -0.145; in test [2], 0.215; in test [3], -0.0284; in [4], 0.46; in [5], 0.968; in test [6] it was 0.882. Besides, the values for the composite z-score in test [7], in [9] and in test [10] were 0.595, 0.501 and 0.0373, respectively. Moreover, in [8], the z-score is 0.709 (inactive).
`COC(=O)C1(CC(C)C)C=C2C(=C(C)C(=O)C2C)CN1` (stereo not given): the composite z-score was 1.72 in test [1]; 0.126 in [2]; 0.317 in [3]; -0.302 in test [4]; 0.28 in test [5]; -0.304 in test [6]. Also, the composite z-score was found to be 0.641 in [7], 1.58 in test [9] and 1.43 in test [10]. Also, the z-score in test [8] is 2.36 (inactive).
For `CO[C@H]1O[C@H](CO)[C@@H](OC(=O)Nc2cccc(F)c2)[C@H](OC(=O)Nc2ccc3c(c2)OCO3)[C@@H]1OC(=O)Nc1ccc2c(c1)OCO2`, the composite z-score was -0.0407 in test [1]; 0.786 in test [2]; 0.112 in test [3]; 0.959 in test [4]; 1.46 in [5]; 1.25 in test [6]. Also, the composite z-score in test [7] was 1.27; in [9], 0.986; in test [10], 0.21. In addition, the z-score in test [8] was 4 (inactive).
With `COc1ccc(C(O)C2C=CC3C(=O)N(c4ccccc4)C(=O)C3N2Nc2ccccc2F)c2ccccc12` (stereo not given), the composite z-score came to 1.24 in [1]; 1.08 in test [2]; 0.433 in test [3]; 1.14 in [4]; 1.72 in [5]; 1.79 in test [6]. Further, the composite z-score in test [7] was 1.23; in [9], 1.89; in [10], -0.233. For the same compound, the z-score in test [8] was 1.25 (inactive).
For the compound `COc1ccc([Si](C)(C)[C@@H]2[C@@H](CC(=O)N(CCO)Cc3ccccc3)O[C@]3(C(=O)N(Cc4cccc(I)c4)c4ccccc43)[C@H]2C)cc1`, the composite z-score in test [1] was 2.68; in [2], 1.17; in test [3] it was -0.0422; in [4], 0.396; in test [5], 0.779; in [6] it was 0.496. Also, the composite z-score is 1.13 in test [7], 0.42 in test [9] and 0.572 in test [10]. For the same compound, the z-score in test [8] is -0.939 (inactive).
For the compound `COc1cc(Cc2cc3c(c(-c4ccccc4)n2)[Si](C(C)C)(C(C)C)OC3)cc(OC)c1OC`, the composite z-score in test [1] was 0.13; in test [2], 0.0203; in [3], -0.141; in test [4], 0.305; in test [5], -0.374; in test [6], -0.289. In addition, the composite z-score is -0.683 in [7], 0.0647 in [9] and 0.0274 in test [10]. For the same compound, the z-score in [8] was -0.277 (inactive).

For the origin of these results see PubChem BioAssay.
